# According to PubChem BioAssay:
# Several values for one entry are separate records, joined by “and”; a condition that tells them apart may be missing. Equal entries are not always repeated. Records with an inconclusive call do not appear. For some of these results: Potency and affinity values are given separately. Activity calls are given as the source filed them.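 Rule for the calls, unless noted: active = compounds whose cell count with miR-34 switched on is under 0.7 times the count with it off; inactive = the rest.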
# Tests used:
# [1] = target: ATP-dependent translocase ABCB1 (Homo sapiens) (UniProt P08183); assay: MDR1 (ABCB1) efflux transporter inhibition, cell-based (AID 377; in the data active = fluorescence slope change above about 50%); conditions: MDR1-expressing cells, fluorescent substrate accumulation slope; stronger effect = higher value; concentration not given here
# [2] = liver-stage malaria parasite growth inhibition, primary screen, cell-based, HepG2, luciferase luminescence, HepG2 viability (AID 624349; in the data active = parasite load remaining mostly below about 12%, no sharp cut-off; inactive = mostly above about 10%;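 note: 100% = mean of DMSO negative control wells on the same plate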); conditions: P. berghei liver stage in HepG2, luciferase luminescence, concentration not given here; parasite load remaining: stronger effect = lower value; viability: measured here: HepG2 viability without parasites
# [3] = sensitizers of A549 cells to miR-34 induction, primary screen, imaging, A549 dox-inducible miR-34, nuclei and caspase counts (AID 1347080); conditions: A549 miR-34 inducible, Hoechst nuclei count, 48 h
# [4] = survival rescue of mitochondrial mutant cells in low glucose, primary screen, MELAS cybrids, Rieske KO mouse fibroblasts, CellTiter-Glo (AID 1508586;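 active = mean z-score across replicates of 1.96 or higher in either the MELAS or the Rieske mutant cell line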;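 note: z relative to plate mean and SD of compound and empty wells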)
# [5] = target: NAD(+) hydrolase SARM1 (Homo sapiens) (UniProt Q6SZW1); assay: SARM1 TIR NADase inhibitors, cell lysate, NAD-Glo luminescence (AID 1508614;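 active = compound whose remaining NAD level is above about 45 nM, limit read from the data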;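 note: higher remaining NAD means stronger inhibition of SARM1 NADase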); conditions: SAM-TIR HEK293T lysate NADase, at 1 µM, stronger effect = higher value
# [6] = target: Mitogen-activated protein kinase 7 (Homo sapiens) (UniProt Q13164); assay: ERK5 transactivation activators in reporter cells, primary screen, cell-based, HTS (AID 1508626;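 active = luciferase signal above three times the same-plate solvent-only control wells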;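 note: luciferase driven by Gal4-ERK5 fusion binding five Gal4 sites before minimal TATA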); conditions: HeLa Gal4-ERK5 transactivation, 18 h, at 5 µM, stronger effect = higher value
# [7] = viability rescue of complex I mutant cybrids, primary screen, cell-based, galactose medium, ATP luminescence (AID 1645843;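 active = z-score of at least 1.8 in each of two replicates, scored against plate mean and spread of sample wells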;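 note: positive z means more ATP and so rescue of galactose-driven cybrid death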); conditions: complex I mutant cybrid cells, 72 h, stronger effect = higher value
# [8] = polyglutamine-triggered caspase-3 activation inhibitors, cell-based (AID 1583); conditions: polyglutamine-induced caspase-3 activation, cell assay; stronger effect = higher value;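 tested at 10 µM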
# [9] = suppressors of polyQ aggregation in yeast, 75Q-TubU reporter (AID 1593); conditions: Yeast 75Q polyglutamine aggregation reporter
# [10] = rescue of polyQ-huntingtin neuronal dysfunction in worms, whole organism, C. elegans mechanosensory neurons, N-terminal huntingtin (AID 1599); conditions: touch response, stronger effect = higher value
# [11] = inhibitors of mitochondrial cytochrome c release, biochemical, purified mitochondria (AID 1603); conditions: stronger effect = lower value;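 note: mouse liver mitochondria challenged with calcium chloride; signal normalized to the plate average as 100%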
# [12] = inhibitors of polyQ protein aggregation (AID 1604); conditions: polyglutamine-induced protein aggregation inhibition assay; stronger effect = higher value; tested at 2.5 µM
# [13] = enhancers of glutamate uptake in motor neurons, MN-1 cell line (AID 1612); conditions: MN-1 motor neuron cells, stronger effect = higher value;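 note: tested at 1 µM final; 0% = mean of DMSO vehicle wells on each plate; positive means more glutamate uptake than control and negative means less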
# [14] = reducers of polyQ inclusions in PC12 cells, cell-based, NGF-treated PC12, GFPQ80 (AID 1614); conditions: PC12 NGF-treated GFP-polyQ80 inclusion reduction;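 note: lower means fewer inclusions and 0 means no inclusions at all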
# [15] = suppressors of polyglutamine aggregation in yeast, 75Q-TubH (AID 1616); conditions: S. cerevisiae 75Q-TubH polyglutamine aggregation suppression; stronger effect = higher value
# [16] = stronger effect = lower value, cell number ratio, induced over uninduced
# [17] = measured here: relative caspase fold change +Dox/-Dox
# [18] = measured here: total cells with miR-34 induction, stronger effect = lower value
# [19] = measured here: total cells without miR-34 induction
# [20] = MELAS cybrid survival, CellTiter-Glo 48 h, stronger effect = higher value
# [21] = Rieske KO mouse fibroblast survival, CellTiter-Glo 72 h
# Mitogen-activated protein kinase 7 (Homo sapiens), sequence (Q13164 whole entry, looked up, the tested form may be a part): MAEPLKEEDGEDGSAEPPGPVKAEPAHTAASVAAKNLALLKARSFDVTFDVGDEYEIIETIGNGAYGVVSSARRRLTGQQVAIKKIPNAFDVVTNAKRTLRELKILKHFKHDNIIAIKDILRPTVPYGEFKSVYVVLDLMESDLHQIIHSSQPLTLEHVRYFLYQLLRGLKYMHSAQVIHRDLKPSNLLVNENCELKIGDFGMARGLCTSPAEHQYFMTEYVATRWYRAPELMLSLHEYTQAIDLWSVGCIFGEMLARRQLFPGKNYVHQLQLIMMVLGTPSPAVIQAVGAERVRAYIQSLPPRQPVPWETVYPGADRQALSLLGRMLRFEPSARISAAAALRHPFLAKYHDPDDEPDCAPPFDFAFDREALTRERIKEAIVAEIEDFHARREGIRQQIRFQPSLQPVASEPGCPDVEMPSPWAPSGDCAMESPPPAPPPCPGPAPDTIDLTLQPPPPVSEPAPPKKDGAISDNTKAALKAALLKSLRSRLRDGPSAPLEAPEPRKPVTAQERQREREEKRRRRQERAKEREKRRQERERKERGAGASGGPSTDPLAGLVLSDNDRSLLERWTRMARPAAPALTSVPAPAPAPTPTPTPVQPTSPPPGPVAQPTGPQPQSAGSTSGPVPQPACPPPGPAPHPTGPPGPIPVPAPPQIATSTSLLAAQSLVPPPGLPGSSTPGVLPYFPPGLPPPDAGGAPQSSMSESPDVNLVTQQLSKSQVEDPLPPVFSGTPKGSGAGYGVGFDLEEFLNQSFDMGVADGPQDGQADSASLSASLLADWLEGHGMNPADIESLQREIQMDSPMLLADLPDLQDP
# NAD(+) hydrolase SARM1 (Homo sapiens), sequence (Q6SZW1 whole entry, looked up, the tested form may be a part): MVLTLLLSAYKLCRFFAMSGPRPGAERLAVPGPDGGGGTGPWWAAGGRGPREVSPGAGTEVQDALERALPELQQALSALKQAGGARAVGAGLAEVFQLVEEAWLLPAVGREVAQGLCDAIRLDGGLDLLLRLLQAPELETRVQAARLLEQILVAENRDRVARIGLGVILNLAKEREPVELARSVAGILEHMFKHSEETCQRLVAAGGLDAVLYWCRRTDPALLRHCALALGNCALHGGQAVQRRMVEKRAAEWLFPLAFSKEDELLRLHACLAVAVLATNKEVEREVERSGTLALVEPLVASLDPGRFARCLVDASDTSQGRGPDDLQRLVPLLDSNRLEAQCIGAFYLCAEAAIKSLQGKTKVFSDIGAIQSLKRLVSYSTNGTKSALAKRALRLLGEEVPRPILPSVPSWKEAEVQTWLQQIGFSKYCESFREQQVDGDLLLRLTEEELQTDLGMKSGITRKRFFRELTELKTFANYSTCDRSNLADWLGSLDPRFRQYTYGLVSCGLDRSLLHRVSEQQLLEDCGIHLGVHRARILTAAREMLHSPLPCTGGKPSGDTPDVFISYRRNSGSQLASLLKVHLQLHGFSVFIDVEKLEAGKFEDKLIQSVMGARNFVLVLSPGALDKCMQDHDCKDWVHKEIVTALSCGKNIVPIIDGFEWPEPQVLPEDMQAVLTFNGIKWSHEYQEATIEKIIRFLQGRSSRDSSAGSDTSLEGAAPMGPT
# ATP-dependent translocase ABCB1 (Homo sapiens), sequence (P08183 whole entry, looked up): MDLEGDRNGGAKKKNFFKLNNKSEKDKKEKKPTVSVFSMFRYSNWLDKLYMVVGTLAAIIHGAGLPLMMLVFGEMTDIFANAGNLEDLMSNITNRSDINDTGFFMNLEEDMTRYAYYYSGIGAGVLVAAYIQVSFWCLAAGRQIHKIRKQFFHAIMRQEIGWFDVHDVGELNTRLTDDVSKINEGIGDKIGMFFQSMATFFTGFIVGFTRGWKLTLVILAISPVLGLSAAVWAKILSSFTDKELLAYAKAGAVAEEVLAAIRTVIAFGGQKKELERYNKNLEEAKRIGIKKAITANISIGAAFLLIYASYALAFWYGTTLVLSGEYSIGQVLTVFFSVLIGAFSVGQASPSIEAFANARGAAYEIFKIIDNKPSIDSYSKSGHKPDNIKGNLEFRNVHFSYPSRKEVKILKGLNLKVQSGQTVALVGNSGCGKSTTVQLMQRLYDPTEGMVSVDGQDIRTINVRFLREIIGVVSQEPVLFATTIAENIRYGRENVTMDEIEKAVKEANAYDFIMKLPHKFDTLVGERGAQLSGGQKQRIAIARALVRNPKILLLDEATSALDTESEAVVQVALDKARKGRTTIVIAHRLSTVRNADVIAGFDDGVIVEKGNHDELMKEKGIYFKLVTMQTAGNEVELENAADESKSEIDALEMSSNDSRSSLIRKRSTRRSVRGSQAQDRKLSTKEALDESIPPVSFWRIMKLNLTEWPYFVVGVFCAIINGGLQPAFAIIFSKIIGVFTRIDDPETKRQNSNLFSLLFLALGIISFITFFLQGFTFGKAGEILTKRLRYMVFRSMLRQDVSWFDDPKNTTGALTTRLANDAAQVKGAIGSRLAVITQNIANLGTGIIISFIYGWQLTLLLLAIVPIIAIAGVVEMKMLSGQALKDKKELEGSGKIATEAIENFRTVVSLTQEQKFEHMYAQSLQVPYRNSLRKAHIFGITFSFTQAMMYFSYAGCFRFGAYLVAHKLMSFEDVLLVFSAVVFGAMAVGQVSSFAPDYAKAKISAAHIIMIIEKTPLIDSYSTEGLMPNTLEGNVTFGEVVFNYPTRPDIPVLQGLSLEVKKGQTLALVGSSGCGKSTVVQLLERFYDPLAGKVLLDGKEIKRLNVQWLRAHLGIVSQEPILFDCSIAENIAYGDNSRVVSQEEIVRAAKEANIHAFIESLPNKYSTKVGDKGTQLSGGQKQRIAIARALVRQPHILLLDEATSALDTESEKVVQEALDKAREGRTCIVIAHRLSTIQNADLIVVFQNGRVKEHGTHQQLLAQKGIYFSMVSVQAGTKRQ
smiles,measurement,setting,value
CC(C)[N+]1(C)[C@@H]2CC[C@H]1CC(OC(=O)C(CO)c1ccccc1)C2 (stereo not given in full),fluorescence slope change,[1],52.9% (active)
same,parasite load remaining,[2],74.8% (inactive)
same,viability,[2],106%
same,fold change,[3]; [16],0.879 (inactive)
same,fold change,[3]; [17],1.21
same,cell count,[3]; [18],10100
same,cell count,[3]; [19],11500
same,z-score,[4]; [20],-0.791 (inactive)
same,z-score,[4]; [21],-0.158
same,remaining NAD,[5],10 nM (inactive)
same,luciferase signal,[6],44 AU (inactive)
same,z-score,[7],0.555 (inactive)
NC(=O)c1cncc(Br)c1,fold change,[3]; [16],0.888 (inactive)
same,fold change,[3]; [17],0.503
same,cell count,[3]; [18],8870
same,cell count,[3]; [19],9990
same,z-score,[4]; [20],0.375 (inactive)
same,z-score,[4]; [21],-0.195
same,z-score,[7],0.76 (inactive)
CCCCS(=O)(=O)CCC(=O)O,fold change,[3]; [16],0.879 (inactive)
same,fold change,[3]; [17],0.837
same,cell count,[3]; [18],8330
same,cell count,[3]; [19],9470
same,z-score,[4]; [20],-0.282 (inactive)
same,z-score,[4]; [21],-0.71
same,z-score,[7],-0.155 (inactive)
NC[C@H]1O[C@H](O[C@H]2[C@H](O)[C@@H](O[C@H]3O[C@H](CO)[C@@H](O)[C@H](N)[C@H]3O)[C@H](N)C[C@@H]2N)[C@H](O)[C@@H](O)[C@@H]1O,inhibition,[8],5.91%
same,score,[9],1.82
same,rescue above control,[10],-8.71
same,cytochrome c release ratio,[11],1
same,inhibition of aggregation,[12],28.5%
same,glutamate uptake change,[13],2.43%
same,inclusion score,[14],2
same,aggregation suppression score,[15],1.68
same,parasite load remaining,[2],178% (inactive)
same,viability,[2],108%
same,fold change,[3]; [16],0.854 (inactive)
same,fold change,[3]; [17],1.26
same,cell count,[3]; [18],8420
same,cell count,[3]; [19],9860
same,z-score,[4]; [20],-0.387 (inactive)
same,z-score,[4]; [21],-0.145
same,remaining NAD,[5],10 nM (inactive)
same,luciferase signal,[6],40 AU (inactive)
CC(C)C(=O)N1CCC(CNC(=O)c2ccno2)CC1,fold change,[3]; [16],0.927 (inactive)
same,fold change,[3]; [17],0.833
same,cell count,[3]; [18],9650
same,cell count,[3]; [19],10400
same,z-score,[4]; [20],0.208 (inactive)
same,z-score,[4]; [21],0.293
same,z-score,[7],-0.57 (inactive)
Cc1ccc2c(c1)N(Cc1nc(C(C)(C)C)no1)C(=O)CO2,fold change,[3]; [16],1.19 (inactive)
same,fold change,[3]; [17],0.578
same,cell count,[3]; [18],6310
same,cell count,[3]; [19],5280
same,z-score,[4]; [20],-0.543 (inactive)
same,z-score,[4]; [21],-0.423
same,z-score,[7],-0.52 (inactive)
CCNC(=O)c1cccnc1N1CCN(c2ccc(Cl)cc2)CC1,fold change,[3]; [16],0.873 (inactive)
same,fold change,[3]; [17],0.821
same,cell count,[3]; [18],7830
same,cell count,[3]; [19],8970
same,z-score,[4]; [20],-0.247
same,z-score,[4]; [21],2.02
same,z-score,[7],0.35 (inactive)
C[C@@H]1CCC[C@H](C)N1NC(=O)c1ccc(Cl)c(S(N)(=O)=O)c1,fluorescence slope change,[1],11.3% (inactive)
same,parasite load remaining,[2],123% (inactive) and 80.9% (inactive)
same,viability,[2],112% and 106%
same,fold change,[3]; [16],0.884 (inactive) and 0.878 (inactive)
same,fold change,[3]; [17],1.72 and 1.06
same,cell count,[3]; [18],9180 and 9670
same,cell count,[3]; [19],10400 and 11000
same,z-score,[4]; [20],0.52 (inactive) and -0.675 (inactive)
same,z-score,[4]; [21],-0.0626 and -0.387
same,luciferase signal,[6],100 AU (inactive)
same,z-score,[7],0.85 (inactive)
O=S(=O)(O)CCNC1CCCCC1,fold change,[3]; [16],0.931 (inactive)
same,fold change,[3]; [17],0.147
same,cell count,[3]; [18],9490
same,cell count,[3]; [19],10200
same,z-score,[4]; [20],0.282 (inactive)
same,z-score,[4]; [21],-0.218
same,z-score,[7],0.78 (inactive)
Cc1ccc(-c2ncnc3scc(C)c23)c2cccnc12,fold change,[3]; [16],0.907 (inactive)
same,fold change,[3]; [17],1.31
same,cell count,[3]; [18],8040
same,cell count,[3]; [19],8860
same,z-score,[4]; [20],-0.0169 (inactive)
same,z-score,[4]; [21],-0.263
same,z-score,[7],-0.425 (inactive)
COc1ccc(CN(C)C(=O)Nc2nc(C)n(C)n2)c2cccnc12,fold change,[3]; [16],0.889 (inactive)
same,fold change,[3]; [17],0.916
same,cell count,[3]; [18],8870
same,cell count,[3]; [19],9980
same,z-score,[4]; [20],0.16 (inactive)
same,z-score,[4]; [21],-0.562
same,z-score,[7],-0.55 (inactive)
Cn1cc(/C=C/C(=O)N2CCc3[nH]nc(-c4ccccc4F)c3C2)cn1,fold change,[3]; [16],0.865 (inactive)
same,fold change,[3]; [17],2.04
same,cell count,[3]; [18],7720
same,cell count,[3]; [19],8920
same,z-score,[4]; [20],-0.472 (inactive)
same,z-score,[4]; [21],-0.29
same,z-score,[7],-0.48 (inactive)
O=C(O)c1ccc(-c2ccccc2OC(F)(F)F)o1,fold change,[3]; [16],0.872 (inactive)
same,fold change,[3]; [17],0.264
same,cell count,[3]; [18],8780
same,cell count,[3]; [19],10100
same,z-score,[4]; [20],-0.488 (inactive)
same,z-score,[4]; [21],0.181
same,z-score,[7],0.04 (inactive)
CCCn1cc(-c2ccnc(NC3CCN(Cc4cccnc4)CC3)n2)c(C)n1,fold change,[3]; [16],0.82 (inactive)
same,fold change,[3]; [17],2
same,cell count,[3]; [18],3430
same,cell count,[3]; [19],4180
same,z-score,[4]; [20],-0.647 (inactive)
same,z-score,[4]; [21],0.672
same,z-score,[7],-0.55 (inactive)
O=C(CC(=O)C(F)(F)F)c1cccs1,fold change,[3]; [16],0.883 (inactive)
same,fold change,[3]; [17],0.164
same,cell count,[3]; [18],8190
same,cell count,[3]; [19],9270
same,z-score,[4]; [20],-1.06 (inactive)
same,z-score,[4]; [21],0.275
same,z-score,[7],-0.485 (inactive)
CC(C)C1=NOC(c2nc(-c3cccc4ccccc34)no2)C1 (stereo not given),fold change,[3]; [16],0.862 (inactive)
same,fold change,[3]; [17],1.54
same,cell count,[3]; [18],7930
same,cell count,[3]; [19],9200
same,z-score,[4]; [20],0.244 (inactive)
same,z-score,[4]; [21],0.252
same,z-score,[7],2 (inactive)
CC(C)(N)c1cn(C2CCN(c3nc(N)nc4nc[nH]c34)CC2)nn1,fold change,[3]; [16],0.945 (inactive)
same,fold change,[3]; [17],0.882
same,cell count,[3]; [18],9180
same,cell count,[3]; [19],9720
same,z-score,[4]; [20],1.11 (inactive)
same,z-score,[4]; [21],-0.203
same,z-score,[7],-0.545 (inactive)
Cn1c(=O)c(O)c(O)c2ccccc21,fold change,[3]; [16],0.815 (inactive)
same,fold change,[3]; [17],0.99
same,cell count,[3]; [18],4980
same,cell count,[3]; [19],6110
same,z-score,[4]; [20],-0.227 (inactive)
same,z-score,[4]; [21],-0.541
same,z-score,[7],-2.27 (inactive)
Cc1c(CNC(=O)C(=O)c2c(-c3ccccc3)cc3ccccn23)cnn1C,fold change,[3]; [16],0.827 (inactive)
same,fold change,[3]; [17],2.08
same,cell count,[3]; [18],7720
same,cell count,[3]; [19],9330
same,z-score,[4]; [20],0.665 (inactive)
same,z-score,[4]; [21],-0.13
same,z-score,[7],0.815 (inactive)
CC1(C)CC(=O)c2c(N)ncnc2C1,fold change,[3]; [16],0.894 (inactive)
same,fold change,[3]; [17],0.392
same,cell count,[3]; [18],9160
same,cell count,[3]; [19],10200
same,z-score,[4]; [20],0.568 (inactive)
same,z-score,[4]; [21],-0.422
same,z-score,[7],0.725 (inactive)
